According to PubChem BioAssay AID624094 (National Center for Advancing Translational Sciences (NCATS), 2012):
Results filed as inconclusive are left out. Active and inactive are the calls of the source. Calls come from the whole dose curve; as a rule, active = well fitted inhibition curve with a large enough effect; inconclusive = small, poorly fitted or top-dose-only effect; inactive = flat fitted curve, though single readings scatter.

Target: Dual specificity protein kinase CLK4 (Homo sapiens) (UniProt Q9HAZ1)
Assay: Confirmation Assay for Inhibitors of Clk4 (Kinase-Glo Assay): KU probe
Conditions: recombinant Clk4, Kinase-Glo ATP luminescence
Experimental: NIH Molecular Libraries Probe Production Centers Network [MLPCN] NIH Chemical Genomics Center [NCGC] MLPCN Grant: 1R03MH084827-01 Assay Submitter (PI): Tom Misteli NCGC Assay Overview: Clk4 (Invitrogen, cat# PV3839) was assayed using ATP and the RS repeat peptide (AnaSpec cat # 61722) as substrates. Following the Clk4 reaction, the remaining ATP levels were detected using Promega Kinase-Glo technology wherein the remaining ATP from the kinase reaction is detected using Ultra-Glo luciferase and D-luciferin which generates a bioluminescence signal from the ATP.
NCGC Assay Protocol Summary: Two uL/well of substrate-buffer solution (100 uM RS peptide, 1 uM ATP, 25 mM Tris pH7.5, 10 mM MgCl2, 0.5 mM EGTA, 2.5 mM DTT, 0.01% Triton X-100 final concentration) was dispensed into 1536-well, assay plates (Greiner, solid white medium-binding plates) with Aurora Discovery BioRAPTR Flying Reagent Dispenser (FRD; Beckton-Dickenson). Using a Kalypsys pin tool equipped with a 1536-pin tool, 23 nL of compound solution was transferred to the assay plate. […] Luminescence was detected with the ViewLux plate reader (Perkin Elmer, Waltham, MA) after 5 min incubation using a 5 second exposure time and 2x binning.

Dual specificity protein kinase CLK4 (Homo sapiens), sequence (Q9HAZ1 whole entry, looked up): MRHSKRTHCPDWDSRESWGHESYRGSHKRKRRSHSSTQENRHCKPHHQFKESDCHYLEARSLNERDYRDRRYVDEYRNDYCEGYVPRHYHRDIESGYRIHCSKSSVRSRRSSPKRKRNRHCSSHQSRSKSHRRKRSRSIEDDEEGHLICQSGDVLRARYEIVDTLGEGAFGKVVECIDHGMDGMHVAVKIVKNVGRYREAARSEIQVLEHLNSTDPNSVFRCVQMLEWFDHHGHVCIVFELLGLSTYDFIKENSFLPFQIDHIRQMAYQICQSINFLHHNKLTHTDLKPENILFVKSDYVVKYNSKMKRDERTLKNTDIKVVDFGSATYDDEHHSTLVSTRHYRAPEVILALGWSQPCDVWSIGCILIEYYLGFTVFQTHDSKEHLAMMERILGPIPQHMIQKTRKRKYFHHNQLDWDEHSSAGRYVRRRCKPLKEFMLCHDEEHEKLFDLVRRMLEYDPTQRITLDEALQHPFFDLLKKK

Row | SMILES | Potency
1 | Cc1cc(CNc2ccnc(-c3ccc4c(c3)OCO4)n2)cnc1F | 9.23 µM (active)
2 | Clc1ccc(CNc2ccnc(-c3ccc4c(c3)OCO4)n2)cn1 | 29.2 µM (active)
